We go through 47 sequences from the supplement of paper PMC11417369.

Whole data set: some 25,000 sequences, median “ln(normalized median fluorescence intensity)” near 9.7, cut for the highest 2% near 11. The entries come from a sample that favours the highest values as a whole.

This assay deals with PfAP2-HC AP2 domain (GST-tagged). Description: gcPBM binding intensity (ln(normalized median fluorescence intensity)); higher = stronger DNA binding. In outline: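 An Agilent 4 × 180k array of primer-extended double-stranded 36-bp intergenic genomic probes, with negative controls, was incubated for 1 h with GST-tagged P. falciparum DNA-binding domains expressed in E. coli. Alexa488 anti-GST antibody detected bound protein, scanned at 488 nm. Binding intensity is the highest Masliner-normalised natural-log median intensity across replicate spots of either probe orientation.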
As to “TACAGACAGAAACACACACACACGCATAAAAAAAAA [CACACA_site1514]”, the “gcPBM binding intensity (ln)” value was 10.5.
“GTAAGTTTGAATACACGTACAAATTTATTAAAGTCC [XGTACX_site6722]”: the “gcPBM binding intensity (ln)” value came to 9.72.
On to “TTTAAATCGTTAAAAACACACAAAAAAAATCAATTA [CACACA_site2519]”, for which the “gcPBM binding intensity (ln)” value turned out to be 9.59.
As for “CATTTTGTTTTAAAGTGTACATTATGTAATATAAAA [XGTACX_site647]”, the “gcPBM binding intensity (ln)” value was 9.33.
For the sequence “AAAAATAAAGAAACAGGTACGCATATATTAAGATAT [XGTACX_site8097]”, the “gcPBM binding intensity (ln)” value came to 9.98.
Regarding “AAAAAAAGAAAAAAAACACACACAAATATAAATAAA [CACACA_site8309]”, the “gcPBM binding intensity (ln)” value came out at 10.9.
With “TTTCCCTTGTTGTAAACATGCACAATATTTAGGTAT [TGCATGCA_site49]”, the “gcPBM binding intensity (ln)” value stood at 9.75.
Next, “AAAAAAAAAATATCATGTACAAATATAATAAAATTT [XGTACX_site3896]”: 9.79.
To “ACCTATTTCAAACACACACACACACCCACAAACATA [CACACA_site977]” belongs 10.9.
Next, “GGTACATACAAACACACACACAAAAAAAAAAAAATA [CACACA_site1577]”: 10.3; “CATAAATTAAAACACACACACACAAAAAAAAAAAAA [CACACA_site2262]”: 11.6; “TAAATATATAAATACACACACATACACAAAAAAAAA [CACACA_site5890]”: 10.9.
On to “AAGAATTATAGAAACACACATACATACAGACATACA [CACACA_site1943]”, for which the “gcPBM binding intensity (ln)” value was found to be 10.1.
To “TATATGTTATATTTAACACACATATAAGGTACATAT [CACACA_site612]” belongs 9.83; to “TATAATTTAACGACATGTACATATAAAAAAATATTT [XGTACX_site2395]”, 9.75; to “AATAAATATAAATACACACCCATATATATATATATA [CACACA_site5436]”, 9.67.
“AATAATACAAAAGTTCAACAAAAAAAAAAAAAAAAT [CACACA_negctrl_site952]”: the “gcPBM binding intensity (ln)” value is 9.75.
To “TATATATATATATATATATATATTAATATATATTAC [XGTACX_negctrl_site103]” belongs 9.62; to “ATAATTCATGTTTAGTGTACAAAAAATTAAAGCAAC [XGTACX_site8891]”, 9.87.
Turning to “TTATTTTTATTATTTTGTATATATATTTATAGAAAA [XGTACX_negctrl_site465]”, the “gcPBM binding intensity (ln)” value came to 9.28.
For “ATAAATAATATAAATACACACTAAAAAAAATATATA [CACACA_site4456]”, the “gcPBM binding intensity (ln)” value amounted to 9.88.
As to “AAAAAAAAAAAAAACACACACACAATAGTATATAAA [CACACA_site957]”, the “gcPBM binding intensity (ln)” value stood at 10.3.
Next, “ATAATATGAAAACACACACACACACTAATAAAAAAA [CACACA_site8617]”: 11.5.
Next, “ATGATATATAGACACACACACATATTTATATACATT [CACACA_site6404]”: 10.9; “AGTATACACAGACACACACACACATATATATATATA [CACACA_site8510]”: 10.9; “AATATAAATTTATATTGTACATATTTTATTATATGT [XGTACX_site905]”: 9.67.
To “TATAAATATGTATATGCATGTGGAATATATAATTAA [TGCATGCA_site226]” belongs 9.69; to “CATTATAAGAAACACACACACATATATATATATATA [CACACA_site1051]”, 10.1; to “TATTTAACACCTTATACACACTTTCTTCCTTTTTTA [CACACA_site4590]”, 10.1.
For “ATACATCAAGGACACACACACACACGCACACGCACA [CACACA_site6310]”, the “gcPBM binding intensity (ln)” value amounted to 10.7.
With “CACCCACCCAGACACACACACACAAAAAAAAAAAGA [CACACA_site499]”, the “gcPBM binding intensity (ln)” value came to 11.2.
To “AACTTGTATTTATACACACACACACTGTCTTTTTTT [CACACA_site7009]” belongs 10.5.
Turning to “ATACAACAAAAATAAGCACACACAAATATACATACA [CACACA_site9201]”, the “gcPBM binding intensity (ln)” value is 10.8.
To “TGGTAATCCACATACACACACACATACACATATATA [CACACA_site2727]” belongs 10.3; to “ATAAAAATATTACGCACACACAAACTTATTCATTAT [CACACA_site1969]”, 10.2; to “GCATAAGAAATAAATAGTACACACATAGACACACAC [XGTACX_site3095]”, 11.3.
As for “ATCATTTGCTCACGCACACACACATAAAAAGAAAAA [CACACA_site4349]”, the “gcPBM binding intensity (ln)” value was found to be 10.2.
For the sequence “TATACATACATACATACACACACACCGATATATATA [CACACA_site7896]”, the “gcPBM binding intensity (ln)” value came out at 10.2.
For “TGCATATACTCAAGCACACATATATATATATATATA [CACACA_site4733]”, the “gcPBM binding intensity (ln)” value worked out at 9.71.
Next, “TATATATATATATATACACACATACAGATATATATT [CACACA_site4629]”: 9.88; “ATAATATTATGAACCTGTACATAATTTTTCTTTTCT [XGTACX_site3377]”: 9.62.
Next, “TACTAAGAATTAATATAACAAAATAAAAAAAAAAAA [XGTACX_negctrl_site346]”: 9.44; “AAATATAAACGGCACACACACAAAAAAAGAAAAAAA [CACACA_site649]”: 11; “GCACATAAATATATGACACACACACCGATTATATAT [CACACA_site9003]”: 10.8.
Next, “GTATCAAAAGAATACACACACACATACATATATATA [CACACA_site3796]”: 11.3; “AAAAAAAAAAAAAATACACACAAACACAAATTAAAT [CACACA_site5982]”: 10.8; “GTTTCAAAATTAAACACACACAAAAAAAAAAAAAAA [CACACA_site2680]”: 9.72.
